Source: PubChem
Rows were chosen to be rich in hits. Some 21% of all compounds tested hit in one or more screens of this group.
MRP1 act: H69AR viability gain despite doxorubicin, primary screen, MRP-1 activator project, H69AR cells, CellTiter-Glo; viability rescue; viability increase, % at 10 µM; hit rate 0.61% among 140,000;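 active = viability gain under doxorubicin at or above a set limit, the compound median plus 3 SD, cut at about 4.7% in these data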;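 also: MRP-1 overexpressing cells given doxorubicin 25 µM after compound pretreatment; 18-22 h compound pretreatment then 72 h with doxorubicin before readout; 0% = doxorubicin-only wells and 100% = vehicle-treated cells without doxorubicin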
CYP2C19 activ: human CYP2C19 activators, primary screen, biochemical, luminescence | Cytochrome P450 2C19 (Homo sapiens), P33261 | recombinant CYP2C19, luciferin-H EGE luminescence; active compounds read high; 0 = fully inhibited enzyme, 1 = untreated enzyme | activation factor at 5 µM | AID 1025, 2008 | 96,000 tested, under 10 active;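 active = activation factor of at least 2 at 5 µM in the primary screen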;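 also: 0 = wells with 2.5 mM tranylcypromine and 1 = vehicle-only wells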
Target sequence (P33261 whole entry, looked up): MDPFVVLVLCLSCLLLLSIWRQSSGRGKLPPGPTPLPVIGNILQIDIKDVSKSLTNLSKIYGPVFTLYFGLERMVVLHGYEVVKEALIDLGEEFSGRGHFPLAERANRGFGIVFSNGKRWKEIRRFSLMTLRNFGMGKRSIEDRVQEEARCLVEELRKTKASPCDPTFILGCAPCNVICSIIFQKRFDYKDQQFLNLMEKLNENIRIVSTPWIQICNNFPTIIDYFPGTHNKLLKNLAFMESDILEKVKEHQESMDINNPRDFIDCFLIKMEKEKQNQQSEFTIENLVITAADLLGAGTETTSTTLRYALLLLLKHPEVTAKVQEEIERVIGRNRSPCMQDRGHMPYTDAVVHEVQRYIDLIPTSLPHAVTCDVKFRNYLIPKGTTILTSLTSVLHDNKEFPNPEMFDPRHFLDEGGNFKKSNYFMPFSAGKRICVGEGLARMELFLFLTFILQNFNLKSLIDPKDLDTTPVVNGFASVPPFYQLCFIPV
MRP resist rev: reversal of MRP1-mediated doxorubicin resistance, primary screen, H69AR cells, doxorubicin co-treatment | H69AR cells + 2 uM doxorubicin, CellTiter-Glo, 72 h | differential viability (reversal), % at 10 µM | hit rate 0.04% among 85,000 | AID 602, 2007;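 active = viability drop by adding the cancer drug above about 55%, with treated viability meeting a 40% cutoff, limit read from the data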;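 also: viability without doxorubicin minus viability with 2 µM doxorubicin for each compound; larger differential means the compound sensitizes cells more to doxorubicin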
CYP2C19 inhib: blockers of cytochrome P450 2C19 activity – biochemical, luminescence, ADME assay, primary screen | inhibition, % at 5 µM | hit rate 21% among 96,000 | AID 778, 2007 | CYP2C19 Supersomes, luciferin-H EGE luminescence, 30 min;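 active = CYP2C19 inhibition above a set limit at 5 µM in the primary screen, cut at about 50% in these data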;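 also: plate controls were negative control wells for no effect and 2.5 mM tranylcypromine positive control for full effect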
CYP2C9 activ: human CYP2C9 activators, primary screen, biochemical, luminescence | Cytochrome P450 2C9 (Homo sapiens), P11712 | AID 1024, 2008 | hit rate 1.4% among 96,000 | recombinant CYP2C9, luciferin-H conversion; active compounds read high; factor 1 = untreated enzyme, 0 = blocked | activation factor at 5 µM;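 active = activation factor of 2 or more for CYP2C9 at a 5 µM dose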;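 also: 0 = sulfaphenazole-blocked wells and 1 = vehicle-only wells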
CYP2C9 inh: blockers of cytochrome P450 2C9 activity – biochemical, luminescence, ADME assay, primary screen; inhibition, % at 5 µM; CYP2C9 Supersomes, luciferin-H conversion; hit rate 20% among 96,000; P11712;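 active = blocking of liver enzyme CYP2C9 beyond about 50% at 5 µM, limit read from the data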
* hit, by the source's call; . = no result given.

SMILES	MRP1 act	CYP2C19 activ	MRP resist rev	CYP2C19 inhib	CYP2C9 activ	CYP2C9 inh
O=C(Nc1ccc(-c2nc3ccccc3[nH]2)cc1)c1ccc(N2C(=O)CCC2=O)cc1	0	.	.	.	.	.
Cn1c(CSCc2ccccc2)nnc1SCC(=O)Nc1nccs1	-1	.	17	.	.	.
C[n+]1cc[nH]c1SCC(=O)c1ccccc1	-2	0.3	-15	72*	1.1	-9
Cc1cccc(CN2C(=O)N/C(=C/c3cc(C)n(-c4cc(C)ccn4)c3C)C2=O)c1	1	0.6	.	45	0.4	61*
CCCSc1nc(C)c(-c2csc(C(C#N)=C3CCCC3)n2)cc1C#N	-4	0.9	14	13	0.7	28
COc1ccc(CC(=O)OCC(=O)Nc2ncc(Cl)cc2Cl)cc1	-1	0.4	-11	64*	0.5	53*
O=C(CC1CCCC1)Nc1nc2ccccc2[nH]1	0	0.9	8	13	0.9	12
Cc1cc(C)c(NC(=O)CO/N=C2\CCCc3nonc32)c(C)c1	-2	.	.	.	.	.
CS(=O)(=O)N(CC(=O)NCCSc1ccccc1)c1ccc2c(c1)OCO2	-2	0.2	20	76*	0.4	64*
N#Cc1nc(-c2ccco2)oc1N1CCN(c2ccccc2)CC1	1	0.6	-4	40	0.8	19
Cc1ccc(Cn2nnc3c(=O)n(CC(=O)c4ccccc4)cnc32)cc1	-2	1	3	1	0.4	60*
c1csc(C2=Nn3c(nnc3-c3ccncc3)SC2)c1	-2	0.9	-13	12	0.7	29
CC(=O)N1CCCc2cc(S(=O)(=O)NCc3ccc(C)cc3)ccc21	-3	0.2	.	82*	1	0
COc1ccc(CCNC(=O)CN2CCCc3ccccc32)cc1OC	-1	0.3	11	74*	0.4	59*
COc1ccc(NC2=Nc3ccccc3N3C2=Nc2c(c(C)nn2-c2ccc(C)cc2)C3c2cccnc2)cc1 (stereo unspecified)	8.8*	0.7	3	25	0.4	56*
C=CCc1cccc(CNc2nc3ccccc3n2CC)c1O	-4	0.6	2	43	2.1*	-106
O=C(NNc1ccc(Cl)nn1)c1ccc(Cl)cc1	-2	.	.	.	.	.
O=C(Nc1cccc(S(=O)(=O)Nc2ccc(Cl)cc2)c1)c1ccc(Cl)nc1	-2	.	.	.	.	.
O=C(CCNS(=O)(=O)c1cccc2nsnc12)N1CC(=O)N(CCc2ccccc2)C(=O)C1	-1	0.9	.	12	1	4
CC(=O)Nc1ccc(N(CC(O)Cn2c3ccccc3c3ccccc32)S(=O)(=O)c2ccc(C)cc2)cc1 (stereo unspecified)	-3	.	.	.	.	.
NC(=O)c1oc2ccccc2c1NC(=O)CCc1ccccc1	-2	0.2	2	82*	2.2*	-124
CCOc1ccccc1NC(=O)CN(C)S(=O)(=O)c1ccc(OC)c(C)c1	0	0	23	99*	1.2	-20
CCOc1cc(/C=C(/C#N)c2nc3ccccc3[nH]2)ccc1Oc1ccc([N+](=O)[O-])cn1	-2	1	.	4	0.9	13
COc1ccc(Cc2nn3c(-c4cc(OC)c(OC)c(OC)c4)nnc3s2)cc1	-2	0.3	-4	69*	0.3	75*
COc1ccc(C(=O)/C=C/c2cn(CN3CCN(C)CC3)c3ccccc23)cc1	-5	0.3	-28	67*	0.3	68*
SMILES	MRP1 act	CYP2C19 activ	MRP resist rev	CYP2C19 inhib	CYP2C9 activ	CYP2C9 inh
CCOc1ccc(OCCOCCn2ccnc2)cc1	-1	0	-2	98*	0.6	42
NC(=O)C1CCN(C(=O)c2cc(S(=O)(=O)N3CCOCC3)c(Cl)cc2Cl)CC1	-2	1	6	4	1	0
FC(F)(F)C1=CC(c2ccc(Br)cc2)=NCCN1	-2	0.9	11	10	0.9	11
CCN(CC)S(=O)(=O)c1ccc(C)c(NC(=O)CSc2nc3ccc(C)cc3[nH]2)c1	-1	.	.	.	.	.
COc1ccc(N2CCN(CC(=O)Nc3cccc(S(=O)(=O)N4CCOCC4)c3)CC2)cc1	-1	.	.	.	.	.
O=C(c1ccc(F)cc1F)N(Cc1ccccn1)Cc1ccco1	0	0.3	16	73*	0.7	34
